Common to all, as to experiment: DAPPL (digital affinity profiling via proximity ligation, sequencing); 10 mM Tris-HCl pH 7.5, 50 mM NaCl, 1 mM DTT, 4% glycerol, room temperature, 30 min; GST-TFs on glutathione beads, 16-mer random dsDNA library, 0.1% formaldehyde crosslink after washing; high values mean tight binding
Common to all, as to settings: protein: recombinant; tags: N-terminal GST; dsDNA, one strand shown

One experiment has as its target T1, FEV (Homo sapiens, UniProt Q99581 1-238).
T1 sequence: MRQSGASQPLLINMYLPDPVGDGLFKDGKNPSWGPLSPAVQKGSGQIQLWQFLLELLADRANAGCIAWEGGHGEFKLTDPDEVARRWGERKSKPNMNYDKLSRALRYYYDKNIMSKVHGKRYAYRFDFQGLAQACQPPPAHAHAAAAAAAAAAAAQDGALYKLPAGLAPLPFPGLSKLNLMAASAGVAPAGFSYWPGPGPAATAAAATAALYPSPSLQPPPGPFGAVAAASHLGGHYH
The procedure, abridged: (§1)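 Binding signal is given per hexamer as its read frequency for a factor divided by its frequency in the tag-only sample. GST-fused human transcription factors were expressed in yeast, captured on glutathione beads, barcoded with DNA and pooled with that sample, then incubated with 200 nmole of a 16-mer random double-stranded DNA library in Tris/NaCl/DTT/glycerol buffer for 30 min at room temperature. The pools were then washed, crosslinked, proximity-ligated, amplified by PCR and sequenced on an Illumina NextSeq500.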

A further experiment has as its target ETV5 (Homo sapiens, UniProt P41161 1-510). The essentials: as §1
The target of a further experiment is T2, SPIC (Homo sapiens, UniProt Q8N5J4 1-248).
T2 sequence: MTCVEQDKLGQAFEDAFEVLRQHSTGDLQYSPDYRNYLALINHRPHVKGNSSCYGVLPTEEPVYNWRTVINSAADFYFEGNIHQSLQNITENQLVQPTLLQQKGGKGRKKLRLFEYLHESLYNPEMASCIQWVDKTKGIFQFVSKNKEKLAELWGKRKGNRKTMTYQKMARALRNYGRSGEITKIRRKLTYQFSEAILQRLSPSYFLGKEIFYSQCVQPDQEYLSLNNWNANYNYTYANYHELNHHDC
The procedure, abridged:
as §1

A further experiment addresses ELF4 (Homo sapiens, UniProt Q99607 1-663). The essentials:
as §1

In another experiment the target is T3, ELK4 (Homo sapiens, UniProt P28324-2 1-405).
T3 sequence: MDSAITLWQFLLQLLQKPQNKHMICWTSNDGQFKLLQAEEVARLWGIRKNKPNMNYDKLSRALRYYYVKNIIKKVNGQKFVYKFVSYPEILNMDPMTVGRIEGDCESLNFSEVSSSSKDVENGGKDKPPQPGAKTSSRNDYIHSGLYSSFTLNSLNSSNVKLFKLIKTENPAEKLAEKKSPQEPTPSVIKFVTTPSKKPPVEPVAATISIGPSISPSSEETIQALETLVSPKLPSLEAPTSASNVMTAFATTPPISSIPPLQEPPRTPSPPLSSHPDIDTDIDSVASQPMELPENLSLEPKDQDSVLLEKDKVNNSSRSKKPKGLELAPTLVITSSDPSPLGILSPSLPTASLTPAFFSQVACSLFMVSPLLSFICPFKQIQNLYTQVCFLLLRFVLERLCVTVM
The essentials: as §1

A further experiment addresses T4, ETV2 (Homo sapiens, UniProt O00321 1-342).
T4 sequence: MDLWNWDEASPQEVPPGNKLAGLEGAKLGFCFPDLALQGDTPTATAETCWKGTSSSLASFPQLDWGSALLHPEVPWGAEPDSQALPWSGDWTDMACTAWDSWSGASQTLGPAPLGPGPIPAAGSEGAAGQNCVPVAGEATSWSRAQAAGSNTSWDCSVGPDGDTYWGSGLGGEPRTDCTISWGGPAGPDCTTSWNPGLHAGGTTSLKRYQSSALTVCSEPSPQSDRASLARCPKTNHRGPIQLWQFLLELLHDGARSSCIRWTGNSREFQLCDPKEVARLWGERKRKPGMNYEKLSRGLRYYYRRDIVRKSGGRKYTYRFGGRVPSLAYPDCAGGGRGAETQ
The procedure, abridged: as §1

A further experiment has as its target T5, ELF3 (Homo sapiens, UniProt P78545 1-371).
T5 sequence: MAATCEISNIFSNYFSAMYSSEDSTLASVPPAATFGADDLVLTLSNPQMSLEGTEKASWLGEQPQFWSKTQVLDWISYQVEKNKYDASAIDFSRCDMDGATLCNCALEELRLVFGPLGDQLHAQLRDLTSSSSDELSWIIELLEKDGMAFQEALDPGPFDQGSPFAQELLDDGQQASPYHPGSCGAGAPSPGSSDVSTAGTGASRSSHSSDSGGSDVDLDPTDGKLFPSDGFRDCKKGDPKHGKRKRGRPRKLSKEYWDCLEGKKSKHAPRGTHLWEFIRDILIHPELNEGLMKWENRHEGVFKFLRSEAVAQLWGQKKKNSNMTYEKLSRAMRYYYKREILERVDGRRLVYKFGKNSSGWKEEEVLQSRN
The essentials:
as §1

For another experiment, the target named is ETV1 (Homo sapiens, UniProt P50549 1-477). The essentials:
as §1

Sequence of ETV1 (P50549 whole entry): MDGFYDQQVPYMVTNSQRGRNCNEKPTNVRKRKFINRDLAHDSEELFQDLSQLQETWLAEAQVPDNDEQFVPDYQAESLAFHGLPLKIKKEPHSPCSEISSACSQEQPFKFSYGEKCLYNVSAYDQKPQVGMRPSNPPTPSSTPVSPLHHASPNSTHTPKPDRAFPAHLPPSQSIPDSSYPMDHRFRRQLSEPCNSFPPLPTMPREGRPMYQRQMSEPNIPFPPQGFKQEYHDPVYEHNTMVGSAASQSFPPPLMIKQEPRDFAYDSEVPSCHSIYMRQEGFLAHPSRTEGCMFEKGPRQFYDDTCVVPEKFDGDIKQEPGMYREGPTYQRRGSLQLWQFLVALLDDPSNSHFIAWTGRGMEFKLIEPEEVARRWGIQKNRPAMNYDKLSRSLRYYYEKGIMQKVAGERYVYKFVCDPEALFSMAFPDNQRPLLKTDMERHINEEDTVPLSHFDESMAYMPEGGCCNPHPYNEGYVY
Sequence of ETV5 (P41161 whole entry): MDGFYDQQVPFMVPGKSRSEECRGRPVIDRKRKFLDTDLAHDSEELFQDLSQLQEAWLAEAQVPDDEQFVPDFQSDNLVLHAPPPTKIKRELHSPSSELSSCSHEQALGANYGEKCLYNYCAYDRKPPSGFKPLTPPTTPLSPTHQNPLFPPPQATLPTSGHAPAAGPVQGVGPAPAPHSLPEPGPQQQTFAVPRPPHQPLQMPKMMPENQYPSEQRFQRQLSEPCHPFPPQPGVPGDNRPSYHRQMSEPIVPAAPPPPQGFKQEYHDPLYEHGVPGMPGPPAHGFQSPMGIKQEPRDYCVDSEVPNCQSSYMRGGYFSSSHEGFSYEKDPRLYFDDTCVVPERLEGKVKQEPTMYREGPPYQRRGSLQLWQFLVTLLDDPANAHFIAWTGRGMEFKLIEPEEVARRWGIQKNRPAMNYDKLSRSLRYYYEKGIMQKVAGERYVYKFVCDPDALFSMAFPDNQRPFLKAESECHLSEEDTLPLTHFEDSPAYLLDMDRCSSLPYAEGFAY
Sequence of ELF4 (Q99607 whole entry): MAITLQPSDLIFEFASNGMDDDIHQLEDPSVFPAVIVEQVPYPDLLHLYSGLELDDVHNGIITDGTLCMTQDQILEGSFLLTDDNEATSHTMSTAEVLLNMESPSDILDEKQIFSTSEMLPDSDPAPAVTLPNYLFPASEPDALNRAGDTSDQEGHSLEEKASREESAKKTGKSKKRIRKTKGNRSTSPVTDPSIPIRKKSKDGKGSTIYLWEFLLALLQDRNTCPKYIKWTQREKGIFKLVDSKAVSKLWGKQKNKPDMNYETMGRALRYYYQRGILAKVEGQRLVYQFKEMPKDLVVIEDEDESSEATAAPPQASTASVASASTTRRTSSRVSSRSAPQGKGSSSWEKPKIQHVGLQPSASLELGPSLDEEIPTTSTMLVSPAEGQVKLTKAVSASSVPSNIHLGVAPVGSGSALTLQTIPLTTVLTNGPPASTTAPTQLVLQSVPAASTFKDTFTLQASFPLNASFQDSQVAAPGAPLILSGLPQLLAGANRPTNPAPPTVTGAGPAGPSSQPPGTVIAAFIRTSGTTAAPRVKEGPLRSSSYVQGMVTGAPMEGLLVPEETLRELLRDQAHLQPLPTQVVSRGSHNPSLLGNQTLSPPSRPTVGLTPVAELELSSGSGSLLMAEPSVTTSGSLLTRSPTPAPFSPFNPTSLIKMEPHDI

For the sequence CACACT, the binding signal was 1.21 fold enrichment (6-mer frequency, TF over GST control) with FEV; 1.23 fold enrichment (6-mer frequency, TF over GST control) with ETV5; 1.13 fold enrichment (6-mer frequency, TF over GST control) in the experiment with SPIC; 1.23 fold enrichment (6-mer frequency, TF over GST control) with ELF4; 1.13 fold enrichment (6-mer frequency, TF over GST control) with ELK4; 1.14 fold enrichment (6-mer frequency, TF over GST control) in the experiment with ETV2. In addition, the binding signal was 1.21 fold enrichment (6-mer frequency, TF over GST control) with ELF3 and 1.14 fold enrichment (6-mer frequency, TF over GST control) in the experiment with ETV1.

With GCTACG, the binding signal in the experiment with FEV is 1.16 fold enrichment (6-mer frequency, TF over GST control); in the experiment with ETV5, 1.14 fold enrichment (6-mer frequency, TF over GST control); with SPIC, 1.12 fold enrichment (6-mer frequency, TF over GST control); in the experiment with ELF4, 1.14 fold enrichment (6-mer frequency, TF over GST control); in the experiment with ELK4, 1.41 fold enrichment (6-mer frequency, TF over GST control); in the experiment with ETV2, 1.1 fold enrichment (6-mer frequency, TF over GST control). Moreover, the binding signal is 1.19 fold enrichment (6-mer frequency, TF over GST control) with ELF3 and 1.25 fold enrichment (6-mer frequency, TF over GST control) in the experiment with ETV1.

Regarding CCGCCG, the binding signal with FEV was 1.55 fold enrichment (6-mer frequency, TF over GST control); in the experiment with ETV5, 1.25 fold enrichment (6-mer frequency, TF over GST control); in the experiment with SPIC, 1.22 fold enrichment (6-mer frequency, TF over GST control); with ELF4, 1.29 fold enrichment (6-mer frequency, TF over GST control); in the experiment with ELK4, 1.27 fold enrichment (6-mer frequency, TF over GST control); with ETV2, 1.11 fold enrichment (6-mer frequency, TF over GST control). In addition, the binding signal in the experiment with ELF3 was 1.23 fold enrichment (6-mer frequency, TF over GST control); in the experiment with ETV1, 1.25 fold enrichment (6-mer frequency, TF over GST control).

For GGATGT, the binding signal in the experiment with FEV was 2.08 fold enrichment (6-mer frequency, TF over GST control); in the experiment with ETV5 it was 1.77 fold enrichment (6-mer frequency, TF over GST control); in the experiment with SPIC, 1.41 fold enrichment (6-mer frequency, TF over GST control); with ELF4, 1.39 fold enrichment (6-mer frequency, TF over GST control); with ELK4, 1.36 fold enrichment (6-mer frequency, TF over GST control); with ETV2, 1.44 fold enrichment (6-mer frequency, TF over GST control). The binding signal is 1.61 fold enrichment (6-mer frequency, TF over GST control) with ELF3 and 1.69 fold enrichment (6-mer frequency, TF over GST control) with ETV1.

As to TCACAG, the binding signal with FEV was 1.09 fold enrichment (6-mer frequency, TF over GST control); in the experiment with ETV5 it was 1.07 fold enrichment (6-mer frequency, TF over GST control); in the experiment with SPIC it was 1.04 fold enrichment (6-mer frequency, TF over GST control); with ELF4, 1.17 fold enrichment (6-mer frequency, TF over GST control); with ELK4, 1.04 fold enrichment (6-mer frequency, TF over GST control); in the experiment with ETV2, 1.28 fold enrichment (6-mer frequency, TF over GST control). For the same sequence, the binding signal with ELF3 was 1.13 fold enrichment (6-mer frequency, TF over GST control); with ETV1, 1.05 fold enrichment (6-mer frequency, TF over GST control).

Take ACCCGG: the binding signal with FEV was 1.61 fold enrichment (6-mer frequency, TF over GST control); with ETV5, 1.89 fold enrichment (6-mer frequency, TF over GST control); with SPIC, 1.61 fold enrichment (6-mer frequency, TF over GST control); in the experiment with ELF4, 1.7 fold enrichment (6-mer frequency, TF over GST control); in the experiment with ELK4, 1.52 fold enrichment (6-mer frequency, TF over GST control); with ETV2, 1.63 fold enrichment (6-mer frequency, TF over GST control). Also, the binding signal with ELF3 was 1.77 fold enrichment (6-mer frequency, TF over GST control); with ETV1 it was 1.81 fold enrichment (6-mer frequency, TF over GST control).

Regarding TGACTG, the binding signal is 1.05 fold enrichment (6-mer frequency, TF over GST control) with FEV; 1.03 fold enrichment (6-mer frequency, TF over GST control) with ETV5; 1.03 fold enrichment (6-mer frequency, TF over GST control) in the experiment with SPIC; 1.09 fold enrichment (6-mer frequency, TF over GST control) with ELF4; 1.16 fold enrichment (6-mer frequency, TF over GST control) with ELK4; 1.09 fold enrichment (6-mer frequency, TF over GST control) in the experiment with ETV2. Besides, the binding signal with ELF3 is 1.04 fold enrichment (6-mer frequency, TF over GST control); with ETV1 it was 1.03 fold enrichment (6-mer frequency, TF over GST control).

In the case of GCCACT, the binding signal with FEV was 1.31 fold enrichment (6-mer frequency, TF over GST control); with ETV5, 1.2 fold enrichment (6-mer frequency, TF over GST control); with SPIC, 1.12 fold enrichment (6-mer frequency, TF over GST control); with ELF4 it was 1.21 fold enrichment (6-mer frequency, TF over GST control); with ELK4, 1.24 fold enrichment (6-mer frequency, TF over GST control); with ETV2 it was 1.15 fold enrichment (6-mer frequency, TF over GST control). Also, the binding signal with ELF3 was 1.1 fold enrichment (6-mer frequency, TF over GST control); with ETV1, 1.22 fold enrichment (6-mer frequency, TF over GST control).

The values are drawn from publication PMC7862700, “An all-to-all approach to the identification of sequence-specific readers for epigenetic DNA modifications on cytosine”.
